Screening results: PubChem, National Center for Advancing Translational Sciences (NCATS)
Most compounds without a hit are left out; they make up all but 19% or so of the library.
TGFb inhibitor = blocks TGF-b signaling; 410,000 compounds, 1.2% hits; Potency, µM (top dose mostly 46.1 µM), for the others: at the top dose activity, negative = inhibition, most hits filed as inhibitors; HepG2 CAGA-GFP TGF-b/SMAD3 reporter, GFP fluorescence, 18 h; TGF-beta stimulated, 500 pg/mL final; note: potency is the fitted concentration of half-maximal effect; % is set by controls: 0 for no effect and ±100 for the full control effect; nearly all actives have a fitted effect of over 65% in size
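Smad-responsive CAGA-GFP expression was quantified in HEPG2 cells exposed to compounds and 500 pg/mL final TGF-beta for 18 h at 37 degrees C; unstimulated wells defined full inhibition.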
TDP1 cell noCPT = qHTS for Inhibitors of human tyrosyl-DNA phosphodiesterase 1 (TDP1): qHTS in cells in absence of CPT; DT40 Tdp1-/- hTDP1 cells, no CPT, ATP luminescence, 48 h; Potency, µM (titrated, usually from 46.2 µM), inactives show at the top dose activity change, negative = growth inhibition, hits mostly inhibitors; 420,000 compounds, 15% hits; AID 686978, 2013; note: potency is the fitted concentration of half-maximal effect; % is set by controls: 0 for no effect and ±100 for the full control effect; nearly all actives have a fitted effect of over 55% in size
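Readout: luminescence from CellTiter-Glo after 30 min in the dark at RT. Cells: DT40 Tdp1-/- with stable hTDP1, 400/well. Exposure: compounds alone, ≥48 hr, 37 °C.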
HepG2 viability = counter-screen for TGF-b inhibitors: cytotoxicity in HepG2 cells. HepG2 CAGA-GFP viability, ATP luminescence, 18 h. Potency, µM (top dose mostly 46.1 µM), inactives show at the top dose activity change, negative = cytotoxicity, usual class: cytotoxic. 410,000 compounds, 0.76% hits; note: potency is the fitted concentration of half-maximal effect
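HepG2 CAGA-GFP cells (1000/well, DMEM with 1% FBS) received compound, then TGF-beta at 500 pg/mL final, and were incubated 18 hours at 37 degrees C. Viability was read by CellTiter-Glo luminescence. Media-only wells were set as complete cell-killing and DMSO as no toxicity.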
IL1B secr inh = inhibitors of inflammasome signaling (IL-1 beta secretion) | 360,000 compounds, 4.7% hits | THP-1 LPS/ATP IL-1B secretion, AlphaLISA, 16 h; stronger effect = lower value | activity change, % at 57.5 µM | AID 743279; in the data active = activity change below about -50%; inconclusive = mostly about -30% to -49%; note: % is set by controls: 0 for no effect and ±100 for the full control effect
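Secreted IL-1B measured by AlphaLISA bead assay after 16 h compound exposure of THP-1 cells; compounds (final up to 57.5 uM) added 1 h before LPS (250 ng/mL) and ATP (1.25 mM) stimulation; lower signal means less secretion.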
TDP1 cell CPT = DT40-hTDP1 cell growth loss with CPT | chicken DT40 Tdp1-/-;hTDP1 cells + 20 nM CPT, ATP luminescence, 48 h | Potency, µM (highest dose often 46.2 µM), for inactives: at the highest dose activity change, negative = growth inhibition, actives largely listed as inhibitors | 420,000 compounds, 12% hits; note: potency is the fitted concentration of half-maximal effect; % is set by controls: 0 for no effect and ±100 for the full control effect; nearly all actives have a fitted effect of over 55% in size
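Chicken DT40 Tdp1-/- cells stably complemented with human TDP1 were seeded at 400 cells/well in medium containing 20 nM camptothecin, exposed to pin-transferred compounds, and grown at 37 °C for at least 48 hr. Viability was read as ATP luminescence.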
S-ASM inh = human S-ASM enzyme inhibition; 340,000 compounds, 0.006% hits; Potency, µM (highest dose often 57.5 µM), inactives show at the highest dose activity change, negative = inhibition, hits mostly inhibitors; placental ASM, HMU-PC fluorogenic substrate, 60 min; note: potency is the fitted concentration of half-maximal effect
Target sequence (P17405 47-631 limits assumed): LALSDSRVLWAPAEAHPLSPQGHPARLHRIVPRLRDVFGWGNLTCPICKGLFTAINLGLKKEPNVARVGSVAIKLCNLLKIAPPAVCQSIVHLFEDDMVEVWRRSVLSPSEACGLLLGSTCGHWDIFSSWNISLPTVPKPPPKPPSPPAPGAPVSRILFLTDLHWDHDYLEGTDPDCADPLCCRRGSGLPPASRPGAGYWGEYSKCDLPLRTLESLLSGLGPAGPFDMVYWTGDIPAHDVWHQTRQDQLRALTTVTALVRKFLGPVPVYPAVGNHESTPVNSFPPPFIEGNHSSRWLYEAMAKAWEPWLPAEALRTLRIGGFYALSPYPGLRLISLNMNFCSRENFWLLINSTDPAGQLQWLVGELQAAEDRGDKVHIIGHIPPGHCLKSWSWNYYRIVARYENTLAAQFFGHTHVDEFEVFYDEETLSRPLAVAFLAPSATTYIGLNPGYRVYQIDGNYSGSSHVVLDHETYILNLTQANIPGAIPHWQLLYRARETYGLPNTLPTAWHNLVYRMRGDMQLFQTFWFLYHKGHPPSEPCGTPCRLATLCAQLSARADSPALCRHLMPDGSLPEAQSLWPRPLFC
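Steps: dispense placental human ASM, pin compound, wait 10 min at room temperature, add HMU-PC0 substrate at 9 uM final, incubate 60 min at 37 °C, add stop solution raising pH to 10, read fluorescence.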
* marks the source's active call; other numbers are inactive results; i = inactive; u = inconclusive; x = no result shown. Unless noted, calls come from the whole dose curve; as a rule, active = well fitted curve in the direction sought with a large enough effect; inconclusive = small, poorly fitted or top-dose-only effect, or another doubt; inactive = no such curve, though single readings can be large; an effect the other way counts as inactive or inconclusive.

SMILES | TGFb inhibitor | TDP1 cell noCPT | HepG2 viability | IL1B secr inh | TDP1 cell CPT | S-ASM inh
CCN(c1nc(N)c(C(=O)N=C(N)N)nc1Cl)C(C)C | -2.5% | 7.31µM* | -13.3% | -2.9 | 20.6µM* | 109.1%
O=C(Nc1ccc(Cl)c(Cl)c1)C1CCN(C(=O)c2ccco2)CC1 | u | 14.6µM* | -23.8% | -18.9 | 16.4µM* | -1.3%
O=C(Nc1c(C(=O)N2CCN(c3ccc(F)cc3)CC2)oc2ccccc12)c1c(F)cccc1F | -2.9% | u | -21.8% | x | u | x
CN(C(=O)COC(=O)COc1ccc2ccccc2c1)c1ccccc1 | 4.9% | -25.1% | 18.4% | 11.3 | -10.0% | x
Cc1ccc(Cn2ccnc2SCC(=O)Nc2ccc3c(c2)OCCO3)cc1 | -4.9% | -7.0% | -8.4% | x | -12.5% | x
CC(NC(=O)CC12CC3CC(CC(C3)C1)C2)C(=O)O (stereo not given) | 17.1% | -1.2% | -10.7% | -4.2 | -6.3% | 9.3%
COc1ccc(NC(=O)NS(=O)(=O)c2ccc(C)cc2)cc1OC | -13.4% | -7.6% | -17.9% | 7.0 | 9.9% | 2.9%
COc1ccccc1C1CCN(Cc2c(C)[nH]c3ccccc23)CC1 | u | 5.8µM* | -46.7% | x | 4.61µM* | -1.1%
Cn1cccc1/C=N/NC(=O)c1ccccn1 | 4.2% | u | -21.0% | -21.1 | u | 1.6%
CCOc1ccc2nc(N3CCC(C(=O)NCCCN4CCOCC4)CC3)sc2c1 | 8.8% | u | 3.9% | -65.8* | -3.4% | 0.0%
O=C(CCCOc1ccc(Cl)cc1Cl)N/N=C/c1ccccc1O | u | 5.17µM* | -34.5% | 0.0 | 5.17µM* | 140.0%
O=C(CCn1nc(-c2ccc(Cl)cc2)ccc1=O)N1CCN(c2ccc(F)cc2)CC1 | u | 20.6µM* | -38.0% | u | u | -12.2%
COC(=O)C1=CN(Cc2ccc(OC)c(OC)c2)C=C(C(=O)OC)C1c1cccc(OC)c1OC | 3.5% | u | -12.9% | -6.9 | u | i
O=[N+]([O-])c1ccc(O)c(C=Nc2ccc3c(c2)OCO3)c1 | 1.2% | -8.6% | 7.6% | -11.4 | -28.6% | 3.2%
CCOc1ccc(CCNC(=O)c2ccc3c(c2)c(C)c(C)n3Cc2ccccc2)cc1OCC | u | 13µM* | -31.2% | x | 16.4µM* | x
CCOC(=O)COc1ccccc1/C=C\[N+](=O)[O-] | 5.62µM* | 1.64µM* | 8.91µM* | -99.9* | 2.59µM* | 1.9%
COc1ccccc1S(=O)(=O)Cc1ccc(C(=O)N2CCN(c3cccc(Cl)c3)CC2)o1 | 7.9% | 5.8µM* | -3.5% | 13.6 | 6.51µM* | -2.8%
CCOc1ccccc1Nc1nnc(SCc2nnc(-c3cc(OC)c(OC)c(OC)c3)o2)s1 | 2.4% | 13µM* | -19.7% | u | u | -15.5%
COc1ccc(Cl)c2sc(N3CCN(C(=O)c4ccco4)CC3)nc12 | -5.6% | u | -28.8% | -5.9 | u | -2.6%
COc1cc(C(F)(F)F)c(C(=O)N(C)Cc2cccc(Cl)c2)cn1 | -1.2% | u | -4.3% | 11.4 | -22.3% | 3.8%
Cc1cc(C)c2c(CC(=O)N(Cc3ccccc3)C3CCS(=O)(=O)C3)coc2c1 (stereo not given) | u | u | -8.3% | x | u | x
COc1ccc([C@@]2(O)c3c(ccc(CC=C(C)C)c3O)NC(=O)[C@@H]2OC)cc1 | -15.3% | 11.4% | 0.3% | -4.3 | -16.2% | -3.5%
Fc1cccc(Cc2noc(CN3CCCCC3CCc3ccccn3)n2)c1 (stereo not given) | -20.8% | u | -12.0% | -79.3* | 8.1% | 1.8%
COc1ccc(O)c(C2Nc3ccccc3-n3c(-c4ccccc4)c4c(=O)n(C)c(=O)n(C)c4c32)c1 (stereo not given) | u | 18.4µM* | -30.3% | x | 9.2µM* | x
c1ccc(-c2nc3ccccc3nc2N2CCOCC2)cc1 | 1.8% | u | -31.4% | 34.4 | u | 65.4%
SMILES | TGFb inhibitor | TDP1 cell noCPT | HepG2 viability | IL1B secr inh | TDP1 cell CPT | S-ASM inh
O=C(CNC(=O)c1ccccc1)N/N=C/c1ccc([N+](=O)[O-])o1 | u | 23.1µM* | -93.5% | 16.6 | 9.2µM* | -1.4%
CCOC(=O)C(CC1=CS(=O)(=O)c2ccc(Cl)cc21)(NC(C)=O)C(=O)OCC | -19.5% | -9.9% | 1.2% | 30.9 | 3.6% | x
COCC(=O)N1CCC2CC1c1cc(Cl)ccc12 (stereo not given) | 19.6% | -15.1% | 5.5% | 32.0 | -1.1% | 6.8%
COC(=O)c1c(OCc2cccnc2)cc(=O)n2c1CCN(C(=O)c1c3c(nn1C)CCCC3)CC2 | x | -11.3% | x | x | -2.4% | x
O=C(Nc1ccc(Cl)c(Cl)c1)N[C@@H]1CC[C@@H](CCn2cc(C3CCCCC3)nn2)O[C@@H]1CO | x | 20.6µM* | x | 58.3 | u | x
CCOc1ccc(NC(=S)N(CCCN2CCCC2)Cc2cccn2Cc2ccc(Cl)cc2)cc1 | -20.1% | u | -17.9% | -22.8 | 14.6µM* | 4.0%
COC1CCCN(Cc2c(C(=O)N3CCN(C4CCCCC4)CC3)nc3ccccn23)C1 (stereo not given) | -3.4% | -0.8% | 6.6% | 31.7 | -4.2% | 9.7%
CCOc1ccc(C2CC(=O)c3c([nH]c(C(=O)OC)c3C)C2)cc1OC (stereo not given) | -36.8% | -26.6% | -6.7% | 15.8 | -0.7% | -0.6%
NS(=O)(=O)c1ccc(-n2cccc2C=O)cc1 | -10.4% | 6.8% | 7.5% | 18.5 | 0.5% | -0.5%
COc1ccccc1Nc1nnc(SCc2nnc(-c3cc(OC)c(OC)c(OC)c3)o2)s1 | -36.6% | 20.6µM* | -35.4% | -4.9 | 20.6µM* | 1.3%
NC(=O)c1ccsc1NC(=O)c1coc2ccccc2c1=O | -24.3% | 29.1µM* | -14.9% | -3.3 | u | -1.3%
Cc1cccc(C(=O)Nc2sc3c(c2C(=O)Nc2ccccc2)CCC3)c1 | 0.7% | u | -2.3% | x | -26.6% | x
CCOc1ccc(NS(=O)(=O)c2coc(C(N)=O)c2)cc1 | -3.5% | -2.5% | 5.0% | 19.3 | 10.1% | -0.3%
COc1ccc(OC)c(N/C(=N/c2nc(C)cc(C)n2)NC(C)=O)c1 | 0.1% | 7.31µM* | 3.8% | -11.5 | u | 4.8%
O=C(NCc1ccccc1)C(c1ccccc1F)n1c(=O)c(-c2cc3ccccc3[nH]2)nc2ccccc21 (stereo not given) | x | u | x | 67.7 | u | x
Cc1ccc(Cl)c(NC(=O)COC(=O)c2cc[n+]([O-])cc2)c1Cl | -0.3% | -2.3% | -0.9% | -8.5 | 0.5% | 3.7%
